From PubChem BioAssay (NCI) come the findings set out here.

About 83,000 compounds went through this panel and 20% of them were active in at least one assay; those are over-represented in the sample as a whole.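 Testing used 96-well plates and a 48-hour single-concentration exposure. Example: -40 means 40% of the starting cells died.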 Values without a mark were called inactive. Active and inactive are the calls of the source. The calls were made as follows: active = growth percent below 10; inactive = the rest.

Common to all, as to experiment: NCI-60 one-dose screen, 48 h (100 = growth as untreated, 0 = no growth, -100 = all killed)
What all share (details): 10 µM unless noted

The subject of assay [1] is NCI-H23 lung.
For assay [2], the system named is NCI-H226 lung.
Assay [3] relates to NCI-H322M lung.
Assay [4] deals with HOP-62 NSCLC.
Assay [5] relates to NCI-H460 lung.
Assay [6] concerns HOP-92 NSCLC.
Assay [7] deals with NCI-H522 lung.
Assay [8] deals with A549/ATCC NSCLC.
Assay [9] deals with 786-0 renal.
In assay [10] the test system is COLO 205 colon.

Take `Cc1cc(N2CCCCCC2)nc(NC2CCCC(Nc3ccnc4cc(Cl)ccc34)C2)n1` (stereo not given): the growth was -50.8% (active) in assay [1]; -61.3% (active) in assay [2]; -70.9% (active) in assay [3]; -83% (active) in assay [4]; -82.2% (active) in [5]; -82% (active) in assay [6]. For the same molecule, the growth in [7] was -72% (active); in assay [8], -68.3% (active); in [9], -96.3% (active); in [10], -80.1% (active).

As for `CCCCC/C(C=C(C#N)C#N)=C/c1ccccc1`, the growth in assay [1] was 68.9%; in [2], 116%; in assay [3], 102%; in [4] it was 106%; in assay [5], 37.4%; in assay [6] it was 112%. For the same molecule, the growth was -10.1% (active) in assay [7], 61.6% in assay [8], 87% in [9] and 86.5% in assay [10].

Turning to `CSc1nc(NCCO)c(C#N)c(-c2cccc([N+](=O)[O-])c2)n1`, the growth is 99.5% in assay [1]; 93.1% in assay [2]; 102% in assay [3]; 91.6% in assay [4]; 101% in [5]; 79.4% in [6]. In addition, the growth is 92.3% in assay [7], 105% in assay [8], 100% in [9] and 116% in assay [10].

With `COc1ccc(S(=O)(=O)N2CCN(C)CC2)cc1NC(=O)c1[nH]c(C)c2c1CCCCC2=O`, the growth in [1] was 66.9%; in assay [2], 61.7%; in assay [3], 59.9%; in [4], 43.4%; in assay [5], 73.3%; in [6], 34.6%. The growth in [7] is 50.1%; in [8] it was 62.3%; in assay [9], 58.6%; in [10], 33.1%.

For the molecule `Nc1n[nH]c2ccc([C@@H]3Nc4cc5c(cc4[C@H]4C6CCC(C6)[C@@H]34)C(=O)NC5)cc12` (stereo not given in full), the growth in assay [1] is 28.3%; in assay [2] it was 4.99% (active); in assay [3], 42.1%; in assay [4] it was 39.4%; in [5], 1.7% (active); in assay [6], 75.3%. Moreover, the growth was 16.9% in [7], 26.4% in assay [8], 17.3% in [9] and -40.1% (active) in [10].

As for `COc1cccc(-c2nc3sccn3c2-c2ccnc(NCCCNS(=O)(=O)c3cccc(F)c3)c2)c1`, the growth in assay [1] was 21.3%; in assay [2] it was 19.1%; in assay [3] it was 72%; in [4], 33.4%; in [5], 44.9%; in assay [6], 49.5%. For the same molecule, the growth in [7] is 18.1%; in [8], 18.1%; in assay [9], 52.6%; in assay [10] it was 19%.

Regarding `O=C1CSC(=S)N1CCc1ccc(O)cc1`, the growth in assay [1] was 95%; in assay [2], 108%; in assay [3], 98.1%; in [4], 85.2%; in assay [5], 99%; in assay [6] it was 66.9%. In addition, the growth in assay [7] was 46.8%; in assay [8] it was 96.7%; in assay [9], 40%; in [10], 106%.

As for `Cn1c(O)c(N=NC(=O)c2cc(-c3ccccc3)on2)c2ccccc21`, the growth was 88.5% in assay [1]; 88.4% in assay [2]; 108% in assay [3]; 102% in assay [4]; 100% in [5]; 105% in [6]. Besides, the growth was 89.9% in [7], 108% in assay [8], 100% in assay [9] and 130% in assay [10].

With `C=C1c2nc3ccccc3n2C=C(c2ccc(Cl)cc2)N1Cc1ccc(OC)cc1`, the growth in assay [1] is 54.2%; in [2] it was 80.8%; in assay [3], 101%; in assay [4] it was 118%; in assay [5], 81.3%; in assay [6], 77.4%. Also, the growth in [7] is 57.3%; in assay [8], 84.5%; in assay [9] it was 94%; in [10], 71.1%.

As to `COc1cc(-c2nn(C)nc2-c2cc3ccccc3s2)cc(OC)c1OC`, the growth in [1] was 30.4%; in assay [2] it was 55.5%; in assay [3] it was 44.9%; in assay [4], 32.7%; in assay [5], 13%; in assay [6], 64.9%. Moreover, the growth in assay [7] is 0.184% (active); in assay [8], 23.3%; in assay [9], 36.8%; in assay [10], -14.5% (active).

Regarding `O=c1ccccc(-c2ccc(Br)cc2)c1O`, the growth is 13.9% in [1]; 18.2% in assay [2]; 21.1% in [3]; 10.6% in assay [4]; 2.75% (active) in assay [5]; 58% in assay [6]. Moreover, the growth in assay [7] was 19.2%; in [8], 11%; in assay [9] it was 8.52% (active); in assay [10], 22.7%.

Take `COc1ccc(CN2c3ccccc3Sc3ccccc32)c(C(F)(F)F)c1`: the growth in [1] is 43.9%; in [2], 57.7%; in assay [3], 49.1%; in assay [4], 41%; in assay [5], 9.92% (active); in assay [6], 39.4%. In addition, the growth was -46.3% (active) in [7], 33.2% in [8], 41.9% in [9] and -29.1% (active) in assay [10].

Take `COc1cccc(Nc2nc(SC)nc(-c3cccc([N+](=O)[O-])c3)c2C#N)c1`: the growth in assay [1] is 78.3%; in [2] it was 19.3%; in assay [3], 74%; in assay [4] it was 27%; in assay [5], 41.7%; in assay [6], 62.9%. For the same molecule, the growth in assay [7] is 72.1%; in [8], 28%; in [9], 36.4%; in assay [10] it was 82.1%.

As for `Cc1cc(C)nc(SC2=C(Nc3ccc(C)c(Cl)c3)C(=O)N(Cc3ccccc3)C2=O)n1`, the growth was 62.4% [30 µM] in [1]; 74.5% [30 µM] in assay [2]; 82% [30 µM] in assay [3]; 86.9% [30 µM] in [4]; 52.4% [30 µM] in [5]; -4.65% [30 µM] (active) in assay [6]. In addition, the growth in [7] was 73.8% [30 µM]; in [8], 41.2% [30 µM]; in assay [9] it was 68.6% [30 µM]; in assay [10] it was 81.2% [30 µM].
